Screening data deposited in PubChem by several laboratories.
ADAM10 inh: ADAM10 inhibition, QFRET primary screen; O14672; recombinant ADAM10, EDANS/DABCYL FRET peptide cleavage, 3 h; inhibition, % at 7 µM; 370,000 tested, 0.62% active;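 active = inhibition above a per-campaign cutoff equal to the mean of compounds falling between control-based bounds plus 3 SD, cut at about 20% in these data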
GRIN3A LBD mod: modulators (binders) of human NR3A ligand-binding domain. Tm shift relative to glycine control, % at 25 µM. NR3A LBD differential scanning fluorimetry, Tm shift; 0% = protein alone, 100% = glycine-bound protein. AID 1259313. 340,000 tested, 2.5% active;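 active = melting temperature shift of at least 10% of the positive control shift, at one fixed dose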
ADAM17 inh: ADAM17 inhibition, QFRET primary screen; P78536; recombinant ADAM17, EDANS/DABCYL FRET peptide cleavage; inhibition, % at 6.95 µM; 370,000 tested, 0.83% active; AID 720648;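 active = inhibition above the mean of compounds lying between control limits plus 3 SD, set per campaign, cut at about 8.5% in these data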
HGIII-sPLA2 inh: Blocks human group III sPLA2 activity; inhibition, % at 12.2 µM; AID 743126; Q9NZ20; 370,000 tested, 0.56% active; QFRET BODIPY PC-A2 liposome hydrolysis, fluorescence;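 active = inhibition above mean plus 3 SD of compounds lying within the high and low control bounds, cut at about 19% in these data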
FAS TE block: inhibitors of human fatty acid synthase thioesterase domain; P49327; recombinant FAS-TE, OMFH fluorogenic substrate, fluorescence endpoint; inhibition, % at 15 µM; 360,000 tested, 0.67% active; AID 602261;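 active = compounds whose normalised, plate-corrected inhibition of enzyme fluorescence in the single-dose primary screen is 50% or more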
Numbers stand for hits; - = inactive; . = no result shown. An excerpt weighted towards active compounds, which were near 4.3% of everything screened.

SMILES	ADAM10 inh	GRIN3A LBD mod	ADAM17 inh	HGIII-sPLA2 inh	FAS TE block
O=C(Nc1ccncc1)C1c2ccccc2Oc2ccccc21	-	-	-	-	-
Cc1cc(NCCN2CCOCC2)n2ncc(-c3ccccc3)c2n1	-	13	-	-	-
O=C(Nc1ccc(Nc2ccccc2)cc1)c1ccc(Br)cc1	-	36.3	-	-	-
CCCC[C@H](C(=O)N(C)c1cccc(OC)c1)[C@@H](O)c1ccc(C(C)=O)cc1	-	.	-	-	.
CC(C#N)(NC(=O)CN1CCN(S(=O)(=O)c2ccc(Br)cc2Cl)CC1)C1CC1 (configuration not stated)	-	10	-	-	-
CN1C(=O)C2(NCCc3c2[nH]c2ccccc32)c2ccccc21 (configuration not stated)	-	-	-	-	-
O=S(=O)(Nc1ccccn1)c1cc(Cl)ccc1Cl	-	-	-	-	-
CN(C)S(=O)(=O)c1ccc2nnn(OCC(=O)NC34CC5CC(CC(C5)C3)C4)c2c1	-	12	-	-	-
O=C(Nc1ccc(N2CCOCC2)c(S(=O)(=O)Nc2ccccc2Cl)c1)c1ccc(F)cc1	-	-	-	-	-
CCN1CCCCC(NC(=O)c2ccccc2)C1=O (configuration not stated)	-	.	-	-	.
O=C(Nc1ccc(Nc2cccnc2)cc1)c1c[nH]c2ccccc12	-	.	-	25.5	.
C/C(=N\Nc1nc2ccccc2s1)c1ccc(Br)s1	-	23	-	-	-
O=C(N/N=C/c1cc(Br)cc([N+](=O)[O-])c1O)c1ccc(NC(=O)c2ccc(F)cc2)cc1	-	18.3	-	-	-
CC(=O)c1ccc(N2CCC(c3cc(-c4ccc(Cl)cc4)n[nH]3)CC2)c([N+](=O)[O-])c1	.	14	.	.	-
O=C(N/N=C/c1cccs1)c1cccc(S(=O)(=O)Nc2ccc(Cl)cc2)c1	-	28	-	-	-
O=c1cc(-c2ccsc2)oc2ccc(-c3ccc4cc[nH]c4c3)cc12	-	15	-	-	-
COc1ccccc1NS(=O)(=O)c1cc(NC(=S)Nc2cc(C)cc(C)c2)ccc1Cl	-	20	-	-	-
COc1ccc(C(=O)C(=NNc2ccccc2)c2ccc(OC)cc2)cc1	-	12.6	-	-	-
O=C1[C@H]2[C@@H](c3ccc(Cl)cc3)N3C(=O)N(c4cccc(Cl)c4)C(=O)[C@@]3(Cc3ccc(Cl)cc3)[C@H]2C(=O)N1C1CCCCC1	-	-	-	-	94
CCNC(=O)CSc1nc2ccccc2c(=O)n1-c1cccc(OC)c1	-	-	-	-	-
C/C(=N\Nc1cc(-c2ccccc2)nc(-c2ccccc2)n1)c1ccc(O)c(C)c1	-	28	-	-	-
CCOc1ccccc1N1CCN(C(=O)CCNS(=O)(=O)c2ccccc2F)CC1	-	41	-	-	-
COc1ccc(C(c2nnnn2C2CCCC2)N2CCC(C(N)=O)CC2)c(OC)c1 (configuration not stated)	-	14.2	-	-	-
O=C(Nc1cccc(Cl)c1)O[C@@H]1CC[C@@]23CCCN2C(=O)CCC[C@H]3C1	-	.	-	-	.
CCCC1CCC2(CC1)CCC2OC(=S)Nc1cccc(I)c1 (configuration not stated)	-	.	-	-	.
SMILES	ADAM10 inh	GRIN3A LBD mod	ADAM17 inh	HGIII-sPLA2 inh	FAS TE block
c1ccc(CSc2ccc(-c3cccs3)nn2)cc1	-	19.1	-	-	-
Cc1cc2c(cc1C)CSC(c1c(O)ccc3ccccc13)SC2	-	27	-	-	-
O=C(/C=C/c1ccc(O)cc1)c1ccc(O)cc1O	-	28	-	-	-
CC(C)C[C@@]12C(=O)N(c3cccc(Cl)c3)C(=O)N1[C@H](c1ccc(F)cc1)[C@@H]1C(=O)N(C3CCCCC3)C(=O)[C@@H]12	-	-	-	-	84
O=c1c2cc(Br)ccc2[nH]c(=S)n1Cc1ccccc1	-	10.9	-	-	-
O=S(=O)(c1ccccc1)N1CCCc2nc(-c3ccc(F)cc3)ccc21	-	.	-	-	.
CC(=O)c1ccc(NC(=S)Nc2ccc3cn[nH]c3c2)cc1	-	10	-	-	-
CN(CC(=O)Nc1ccccc1)CC(=O)Nc1ccccc1Cl	-	-	-	-	-
N/C(=N\OC(=O)c1cccc(Br)c1)c1ccc(Br)cc1	-	23.1	-	-	-
COC(=O)c1ccc(NC(=O)CN2CCOCC2)cc1	-	13	-	-	-
Cc1cc(N2CCC(C)CC2)n2ncc(-c3ccccc3)c2n1	-	13	-	-	-
CCOc1ccc(NC(=O)c2ccc3nccnc3c2)cc1	-	-	-	-	-
CCN(CC)C(=O)CSc1nc2c(sc(=S)n2-c2ccccc2)c(=O)n1-c1ccccc1OC	-	-	-	-	-
O=C(/C=C/c1ccccc1)Nc1cccnc1	-	30	-	-	-
O=C(Nc1ccc(Cl)cc1)C1=Cc2ccccc2OC1	-	19.9	-	-	-
CCOC(=O)/C(=N\Nc1ccc(C(C)=O)cc1)c1csc(Nc2ccccc2)n1	-	14.9	-	-	-
COC(=O)[C@@]12C[C@@H](CC(=O)NCc3ccccc3)C(=O)N(Cc3ccc4c(c3)OCO4)C1=CCC(C)(C)C2	-	.	-	-	.
Cc1ccc(OCC(=O)Nc2ccc3c(c2)OCO3)cc1C	-	-	-	-	-
c1ccc(-c2cc(-c3nc4ccccc4[nH]3)c3ccccc3n2)cc1	-	22	-	-	-
O=S(=O)(Cc1ccc(Cl)cc1)NCC1CCCO1 (configuration not stated)	-	-	-	-	-
CC(=O)N1C[C@@H](CO)[C@@H]2C[C@H]1c1ccccc1N2C	-	.	-	-	.
O=C(Nc1ccccc1)c1cccc(N2C(=O)C3C4C=CC(C4)C3C2=O)c1 (configuration not stated)	-	-	-	-	-
COc1ccc([N+](=O)[O-])cc1NC(=O)C(C)OC(=O)C1CCCC1 (configuration not stated)	-	-	-	-	-
Nc1nn2c(C(F)(F)F)cc(=O)[nH]c2c1N=Nc1cccc(F)c1	.	21.1	.	.	-
Cc1ccccc1CS(=O)(=O)Cc1ccc(C(=O)Nc2c(C)cccc2C)o1	-	.	-	-	.
